This is part of a sample that, as a whole, favours compounds with a hit. Of some 83,000 tested, about 20% had one in any assay.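 Single-concentration screen, 48 h exposure, 96-well plates. Endpoint: percent growth. Below 10 = active.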 Unmarked numbers belong to inactive results. Active and inactive are the calls of the source.
Assays:
Assay in all cases: NCI-60 one-dose screen, 48 h (100 = growth as untreated, 0 = no growth, -100 = all killed)
SR leukemia = conditions: 10 µM unless noted
RPMI-8226 leukemia = conditions: 10 µM unless noted
OVCAR-8 ovarian = conditions: 10 µM unless noted
OVCAR-5 ovarian = conditions: 10 µM unless noted
OVCAR-4 ovarian = conditions: 10 µM unless noted
SK-OV-3 ovarian = conditions: 10 µM unless noted
IGROV1 ovarian = conditions: 10 µM unless noted
OVCAR-3 ovarian = conditions: 10 µM unless noted
NCI/ADR-RES ovarian = conditions: 10 µM unless noted
T-47D breast = conditions: 10 µM unless noted
BT-549 breast = conditions: 10 µM unless noted
MDA-MB-435 melanoma = conditions: 10 µM unless noted
SW-620 colon = conditions: 10 µM unless noted
MCF7 breast = conditions: 10 µM unless noted
HCT-116 colon = conditions: 10 µM unless noted
HCC-2998 colon = conditions: 10 µM
KM12 colon = conditions: 10 µM unless noted

Row | SMILES | growth (SR leukemia) | growth (RPMI-8226 leukemia) | growth (OVCAR-8 ovarian) | growth (OVCAR-5 ovarian) | growth (OVCAR-4 ovarian) | growth (SK-OV-3 ovarian) | growth (IGROV1 ovarian) | growth (OVCAR-3 ovarian) | growth (NCI/ADR-RES ovarian) | growth (T-47D breast) | growth (BT-549 breast) | growth (MDA-MB-435 melanoma) | growth (SW-620 colon) | growth (MCF7 breast) | growth (HCT-116 colon) | growth (HCC-2998 colon) | growth (KM12 colon)
1 | NS(=O)(=O)c1ccc(CCN2C(=O)/C(=C\c3ccc(Cl)cc3)C=C2c2ccc3ccccc3c2)cc1 | 83.3% | 89.6% | 83.7% | 89.5% | 95.3% | 84% | 94.2% | 104% | 95.3% | 71.8% | 95.1% | 97% | 106% | 90.6% | 89.5% | 94.8% | 93%
2 | O=C(Cc1ccc(/C=C/C(=O)c2ncc[nH]2)cc1)Nc1ccc(Br)cc1 | 5.06% (active) | -13.3% (active) | 6.77% (active) | 18.7% | 46.4% | 70.2% | 8.48% (active) | 9.63% (active) | 13.4% | 17.5% | 20.5% | 43.5% | 2.37% (active) | 11.8% | -40.2% (active) | 78.6% | -43.3% (active)
3 | COc1cc2ncnc(Oc3cccc(NC(=O)Nc4cc(C(C)(C)C(F)(F)F)on4)c3)c2cc1OC | 28.5% | 30.6% | 25.1% | 12.8% | 36.3% | -26.5% (active) | -11.1% (active) | 50.4% | 23.9% | 9.47% (active) | 37.4% | 13.3% | 27.4% | 37.8% | 10.8% | 52.8% | 42.4%
4 | C=CC(=O)Nc1cccc(Nc2nc(Nc3ccc(N4CCN(C(C)=O)CC4)cc3OC)ncc2C(F)(F)F)c1 | 1.68% (active) | 16.8% | 18.9% | 13.4% | 10.5% | -18% (active) | -29.9% (active) | 19.5% | 21.3% | -5.01% (active) | 19.7% | 23.1% | 2.57% (active) | 4.41% (active) | 12% | 34.7% | 15.7%
5 | COc1cc2nccc(Oc3ccc(NC(=O)C4(C(=O)Nc5ccc(F)cc5)CC4)cc3)c2cc1OC | 0.0186% (active) | 26.4% | 19.8% | 9.6% (active) | 26.3% | -15.1% (active) | -15.9% (active) | 41.2% | 13.8% | -14% (active) | 32.8% | 8.75% (active) | -27.3% (active) | 15.6% | 1.99% (active) | 30.5% | 7.5% (active)
6 | CN1CCC(CNc2ccc3ncc(-c4cccc(OC(F)(F)F)c4)n3n2)CC1 | -19.4% (active) | -45.3% (active) | 0.791% (active) | -32.8% (active) | -1.72% (active) | -1.52% (active) | -60.4% (active) | -26.6% (active) | -4.75% (active) | -79.5% (active) | -0.185% (active) | -95.8% (active) | -61.9% (active) | -49.5% (active) | -75.1% (active) | -84.4% (active) | -1.37% (active)
7 | Cc1nc(N)sc1-c1ccnc(Nc2ccc(N3CCOCC3)cc2)n1 | 2.59% (active) | 31.4% | 34.2% | 42.8% | 53.7% | 8.94% (active) | 12.3% | 59.6% | 61.4% | 29.8% | 17.3% | 67.2% | 41.4% | 27.2% | 26.2% | 77.8% | 23.7%
8 | CCN(CCCOc1ccc2c(Nc3cc(CC(=O)Nc4cccc(F)c4)[nH]n3)ncnc2c1)CCOP(=O)(O)O | 36.3% | 91.5% | 70.2% | 59.3% | 79.9% | 77.1% | 62.4% | 78.2% | 98.3% | 73.6% | 75.9% | 69.2% | 35.8% | 46.6% | 47.5% | 61.4% | 21.4%
9 | CCN(CC)CCN1C(=O)c2cccc3c(-c4ccc5c(c4)ncn5C4CCCCC4)ccc(c23)C1=O | -14% (active) | -33% (active) | 25.9% | 36.4% | 32.9% | 21.2% | 28.4% | 44.8% | 21.8% | -9.17% (active) | 4.57% (active) | 17% | 11.2% | -7% (active) | -66.1% (active) | 36.7% | 24.3%
10 | Cc1ccc(C(=O)Nc2ccc(CN3CCN(C)CC3)c(C(F)(F)F)c2)cc1C#Cc1cnc2cccnn12 | -28.2% (active) | -45.5% (active) | -95.8% (active) | -81.9% (active) | -76.2% (active) | -94% (active) | -65.5% (active) | -95.9% (active) | -49.1% (active) | -70.9% (active) | -97.7% (active) | -98.2% (active) | -87.6% (active) | -74.1% (active) | -85.3% (active) | -91.8% (active) | -91.3% (active)

Reference: PubChem BioAssay (NCI)
